Inconclusive results are not listed. The source made the active and inactive calls. Calls follow the shape of the dose curve; as a rule, active = well fitted curve in the direction sought with a large enough effect; inconclusive = small, poorly fitted or top-dose-only effect, or effect the other way, or another doubt; inactive = no such curve, though single readings can be large or run the other way.
Biological target: Pyruvate kinase PKLR (Homo sapiens) (UniProt P30613)
Experiment: Confirmation Concentration-Response Assay for Activators of Human Liver Pyruvate Kinase
Conditions: purified hPK-L, Kinase-Glo ATP luminescence, 1 h; series mostly up to 57.5 µM; activity change, positive = activation: at the top concentration
Description: Confirmatory assay NIH Chemical Genomics Center [NCGC] Matthew G. Vander Heiden, M.D., Ph.D. [Harvard Medical School, 77 Avenue Louis Pasteur, Boston, MA 02115] NCGC Assay Overview: Human pyruvate kinase liver (hPK-L) enzyme was supplied as a highly purified (>95% pure) preparation from Harvard Medical School and assayed for its ability to generate ATP from ADP using phosphoenolpyruvate (PEP) as a substrate. ATP generation was detected in a coupled reaction by luciferase-mediated luminescence, an ATP-dependent process. Pyruvate kinase substrates, PEP and ADP, were present in the assay at Km and approximately 10-fold below Km respectively. The enzyme was assayed at an intermediate level of activity to screen for both inhibitors and activators.
NCGC Assay Protocol Summary for L-isoform: Three uL of substrate mix (at r.t.) in assay buffer (50 mM Imidazole pH7.2, 50 mM KCl, 7 mM MgCl2, 0.01% Tween 20, 0.05% BSA) was dispensed into white solid bottom 1,536 well microtiter plates so that the final concentrations of substrates in the assay were 0.1 mM ADP and 0.5 mM PEP. 23 nL of compound were delivered by a pin tool and 1 uL of enzyme mix (final concentration of 0.1 nM) in assay buffer (4 degree Celsius) was added. Plates were incubated at room temperature for 1 hour. Two uL of detection mix (Kinase-Glo, Promega; at 4 degree Celsius protected from light) was added and luminescence read by a ViewLux (Perkin Elmer) at 1 second exposure/plate. Data were normalized to the uninhibited (row 31). Additionally, a no enzyme and 5-fold enzyme control was dispensed in row 32, split equally between the two conditions.

Chain of Pyruvate kinase PKLR (Homo sapiens) (P30613 whole entry, looked up): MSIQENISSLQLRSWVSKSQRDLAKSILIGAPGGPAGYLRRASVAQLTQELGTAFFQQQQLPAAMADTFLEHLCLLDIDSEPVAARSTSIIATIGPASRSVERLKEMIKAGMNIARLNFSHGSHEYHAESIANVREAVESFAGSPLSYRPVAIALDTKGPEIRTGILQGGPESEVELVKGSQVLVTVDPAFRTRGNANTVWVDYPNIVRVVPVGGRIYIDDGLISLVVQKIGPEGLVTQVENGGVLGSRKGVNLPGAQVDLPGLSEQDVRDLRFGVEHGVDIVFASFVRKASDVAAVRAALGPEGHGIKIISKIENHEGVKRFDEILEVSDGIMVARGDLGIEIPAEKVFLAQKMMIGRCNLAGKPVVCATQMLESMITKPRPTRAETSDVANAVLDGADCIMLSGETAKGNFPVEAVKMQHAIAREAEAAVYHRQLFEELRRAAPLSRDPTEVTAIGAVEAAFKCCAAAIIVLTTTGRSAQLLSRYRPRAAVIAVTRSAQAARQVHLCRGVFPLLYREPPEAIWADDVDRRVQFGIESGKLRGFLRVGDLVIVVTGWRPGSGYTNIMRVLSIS

Activity change, positive = activation, inactive:
Cn1c2cc(S(C)=O)sc2c2cnn(Cc3ccccc3F)c(=O)c21 (stereo not given) -5.87%
CCCCCn1ncc2c3sc(C)cc3n(C)c2c1=O 1.95%
C[C@@H]1CN(S(=O)(=O)c2ccc3c(c2)OCCO3)CCN1S(=O)(=O)c1c(F)cccc1F 7.03%
N#Cc1ccc(S(=O)(=O)N2CCN(S(=O)(=O)c3ccc4c(c3)OCCO4)CC2)cc1 1.16%
Cc1ccc(Cn2ncc3c4sc(C)cc4n(C)c3c2=O)cc1 3.18%
Cc1cc2c(s1)c1cnn(Cc3ccc(-c4ccccc4)cc3)c(=O)c1n2C 2.12%
Cc1cc2c(s1)c1cnn(-c3ccccc3)c(=O)c1n2C 8.8%
O=S(=O)(c1ccc2c(c1)OCCO2)N1CCN(S(=O)(=O)c2cccc[n+]2[O-])CC1 -0.719%
Cc1cc2c(s1)c1cnn(Cc3ccc(C)c(F)c3F)c(=O)c1n2C 5.3%
COc1ccc(Cn2ncc3c4sc(C)cc4n(C)c3c2=O)cc1 3.19%
O=S(=O)(NC1CCN(S(=O)(=O)c2c(F)cccc2F)C1)c1ccc2c(c1)OCCO2 (stereo not given) 11.9%
Cc1cc2c(s1)c1cnn(Cc3ccc(F)cc3F)c(=O)c1n2C 5.82%
O=S(=O)(NCCNS(=O)(=O)c1c(F)cccc1F)c1ccc2c(c1)OCCO2 13.3%
Cc1cc2c(s1)c1cnn(Cc3ccccc3F)c(=O)c1n2C(C)C -5.09%
Cc1cc2c(s1)c1cnn(Cc3ccc(S(C)(=O)=O)cc3)c(=O)c1n2C 2.28%
CCn1c2cc(C)sc2c2cnn(Cc3ccccc3F)c(=O)c21 -4.37%
Cn1c2ccsc2c2ncn(Cc3ccccc3F)c(=O)c21 8.95%
Cc1cc2c(s1)c1cnn(Cc3ccc(Cl)cc3)c(=O)c1n2C -5.43%
Cn1c2cc(B(O)O)sc2c2cnn(Cc3ccccc3F)c(=O)c21 9.38%
O=S(=O)(NC1CCN(S(=O)(=O)c2ccc3c(c2)OCCO3)C1)c1c(F)cccc1F (stereo not given) 13.5%
Cc1cc2c(s1)c1cnn(Cc3cc(C(F)(F)F)cc(Cl)c3F)c(=O)c1n2C 4.37%
Cc1cc2c(s1)c1cnn(Cc3c(F)cccc3F)c(=O)c1n2C 2.36%
O=C(c1c(F)cccc1F)N1CCN(S(=O)(=O)c2ccc3c(c2)OCCO3)CC1 -1.57%
O=S(=O)(NCCCCCCNS(=O)(=O)c1c(F)cccc1F)c1ccc2c(c1)OCCO2 9.97%
CCCc1cc(F)c(S(=O)(=O)N2CCN(S(=O)(=O)c3ccc4c(c3)OCCO4)CC2)cc1F -1.3%
O=S(=O)(c1ccc2c(c1)OCCCO2)N1CCN(S(=O)(=O)c2c(F)cccc2F)CC1 7.28%
COc1ccc(S(=O)(=O)N2CCN(S(=O)(=O)c3ccc4c(c3)OCCO4)CC2)cc1 -17.8%
O=S(=O)(NCCCCCNS(=O)(=O)c1c(F)cccc1F)c1ccc2c(c1)OCCO2 11.1%
O=C(CN1C(=O)N/C(=C\c2cccn2-c2cccc(C(=O)O)c2)C1=O)Nc1ccccc1F -8.34%
O=S(=O)(c1ccc2c(c1)OCCO2)N1CCN(S(=O)(=O)c2ccc3c(c2)OCCO3)CC1 10.6%
Cc1cc2c(s1)c1cnn(Cc3ccc(C(C)C)cc3)c(=O)c1n2C 7.38%
CC(=O)Nc1cc2c(s1)c1cnn(Cc3ccccc3F)c(=O)c1n2C 0.724%
Cc1cc2c(s1)c1cnn(Cc3cccc(F)c3F)c(=O)c1n2C -7.7%
COc1cc2c(s1)c1cnn(Cc3ccccc3F)c(=O)c1n2C 12.5%
Cn1ccc2cc(S(=O)(=O)N3CCN(S(=O)(=O)c4c(F)cccc4F)CC3)ccc21 10.8%
Cc1cc2c(s1)c1cnn(Cc3c(F)c(F)cc(F)c3F)c(=O)c1n2C 1.25%
COC(=O)c1cc2c(s1)c1cnn(Cc3ccccc3F)c(=O)c1n2C 6.65% [at 28.7 µM]

outcome, inactive:
Cc1cc2[nH]c3c(=O)n(Cc4ccccc4F)ncc3c2s1
Cn1c2cc(C#N)sc2c2cnn(Cc3ccccc3F)c(=O)c21
COc1ccc(S(=O)(=O)N2CCN(S(=O)(=O)c3ccc(OC)cc3)CC2)cc1

Reference: PubChem BioAssay AID1781 (National Center for Advancing Translational Sciences (NCATS), 2009)
